Data from PubChem BioAssay AID2685 (National Center for Advancing Translational Sciences (NCATS), 2010).
In all, about 320,000 compounds went through this assay and about 2,100 (0.66%) were called active. Roughly 53% stayed inconclusive and do not appear here. The sample holds actives, similar compounds and a random draw of the others, so the mix is not that of the screen. The call rests on the fitted dose curve; in most records, active means well fitted inhibition curve with a large enough effect in the signal ratio, with a control signal flat (not every such curve was filed as active); inconclusive means small, poorly fitted or top-dose-only effect, or effect the other way, or a change in a side signal; inactive means flat fitted curve, though single readings scatter; the % refers to the signal ratio.

Experiment: qHTS Assay for Lipid Storage Modulators in Drosophila S3 Cells;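 on cell number change: cells counted by Cell Tracker Red CMTPX staining in the red channel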; on lipid storage change, negative = inhibition: on the % scale 0 is the no-effect control and ±100 the full control effect
Details: BODIPY lipid droplet fluorescence, 18-24 h, cells fed with added oleic acid; cell number change: measured here: cell count max response; series mostly up to 46.1 µM; lipid storage change, negative = inhibition: at the top concentration
Procedure, shortened: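 Drosophila S3 cells loaded with oleic acid (400 uM, as added) and compounds at several concentrations; lipid droplets imaged by 488-nm laser-scanning cytometry, 500–530 nm intensity and object ratio to cell channel. Percent activity normalized to 20 uM Triacsin C.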
Potency means the concentration at half of the fitted maximal effect.

SMILES | lipid storage change, negative = inhibition | cell number change [%] | outcome | Potency
Oc1ccccc1C1=NN(c2ccccc2)C(c2ccccc2)C1 (stereo not given) | – | 0.901 | – | 1.64 µM (active)
CCCn1c(SCC(=O)NC2CC2)nnc1-c1cccs1 | -14.1% (inactive) | 9.09 | – | –
CSCC(=O)N1CCCC(CO)(CCCc2ccccc2)C1 (stereo not given) | 20.8% (inactive) | -13.7 | – | –
Cc1ccc(S(=O)(=O)c2cc3c(=O)n4cc(C)ccc4nc3n(CC3CCCO3)c2=N)cc1 (stereo not given) | 10.8% (inactive) | -5.73 | – | –
CN(Cc1cccc(Cl)c1)C(=O)C1CSC2(C)CCC(=O)N12 (stereo not given) | – | 2.85 | inactive | –
CN(C(=O)CCN1C(=O)/C(=C/c2ccccc2)SC1=S)C1CCS(=O)(=O)C1 (stereo not given) | – | 10.8 | inactive | –
CC1Nc2ccc(C(=O)NC3CCCCC3)cc2NC1=O (stereo not given) | – | 18.4 | – | 23.1 µM (active)
Cc1cc(C=O)c(C)n1-c1cccc(C(=O)O)c1 | 22.3% (inactive) | 7.64 | – | –
Cc1ccc(-c2ccc(S(=O)(=O)NCc3ccco3)cc2)cc1 | 12.3% (inactive) | 2.5 | – | –
CC(C)(C)c1ccc(C(=O)NCC(=O)N2CCCC2)cc1 | – | 12.2 | inactive | –
CCCCN(CC)C(=O)c1oc2ccc(S(=O)(=O)N3CCCC3)cc2c1C | – | -20.1 | – | 11.6 µM (active)
CCOC(=O)c1cnc(NCc2ccccc2)nc1C | – | -8.98 | inactive | –
Cc1noc(C)c1C(=O)Nc1nnc(CC(C)C)s1 | -7.24% (inactive) | 23.9 | – | –
O=C(O)c1ccc2c(c1)C(=O)N(c1ncccn1)C2=O | 2.95% (inactive) | -0.987 | – | –
O=S(=O)(Nc1ccc(F)cc1)c1ccc(NS(=O)(=O)c2cccs2)cc1 | – | 5.22 | – | 3.66 µM (active)
COC(CNC(=O)c1ccc2nc(-c3ccccc3)c(-c3ccccc3)nc2c1)OC | 0.217% (inactive) | -6.61 | – | –
COC(=O)c1ccc(COc2cc([N+](=O)[O-])cc3cccnc23)o1 | -4.43% (inactive) | 5.31 | – | –
CCCc1cc(=O)oc2cc(C)cc(OC(C)C(=O)NCCCN3CCOCC3)c12 (stereo not given) | – | 6.42 | inactive | –
COc1ccc(C(=O)OCC(=O)NCCCc2ccccc2)c(OC)c1 | 7.81% (inactive) | 26.9 | – | –
CC1(OC(=O)CCc2ccccc2)C(=O)C=C2C=C(c3ccc(C#N)cc3)N(C3CCCCC3)C=C2C1=O (stereo not given) | 0.672% (inactive) | 20.5 | – | –
COc1ccc(NC(=O)C#Cc2ccccc2)cc1 | – | -23.3 | – | 0.92 µM (active)
CCCCNCc1cc2ccccc2o1 | -15.4% (inactive) | -14.5 | – | –
Cc1ccc(N2C(=O)C3C4C=CC(CC4)C3C2=O)c([N+](=O)[O-])c1 (stereo not given) | 6.13% (inactive) | – | – | –
O=C(OCc1cc(Cl)ccc1OC(F)F)c1cccnc1 | 8.44% (inactive) | 13.9 | – | –

SMILES | lipid storage change, negative = inhibition | cell number change [%] | outcome | Potency
COc1ccc2[nH]c(=O)c(CN(Cc3cccnc3)Cc3nnnn3CC3CCCO3)cc2c1 (stereo not given) | – | -7.7 | inactive | –
COCC(=O)NCCSc1c(C)[nH]c2ccccc12 | – | – | inactive | –
CC(C)(C)N(Cc1ccccc1)C(=O)COC(=O)c1cccc([N+](=O)[O-])c1 | 24.6% (inactive) | 17.2 | – | –
Cn1c(CNC(=O)OC(C)(C)C)nnc1SCc1c(Cl)cccc1Cl | 6.49% (inactive) | -2.58 | – | –
COc1ccc(C(=O)N2CCN(S(=O)(=O)c3ccc(C)cc3)CC2)cc1S(=O)(=O)N1CCOCC1 | -18.5% (inactive) | 3.33 | – | –
O=C(CCc1nnc2n(Cc3ccc(F)cc3)c(=O)c3ccccc3n12)N1CCN(c2ccccn2)CC1 | – | -18.8 | – | 13 µM (active)
COCCCNC(=O)c1c(N)n(/N=C/c2ccccn2)c2nc3ccccc3nc12 | – | – | – | 7.31 µM (active)
COc1ccc(NC(=O)c2ccc(S(=O)(=O)N3CCCCC3)cc2)c(OC)c1 | – | -34.1 | inactive | –
COC(=O)c1ccccc1NC(=O)CCNC(=O)Cn1cnc2ccccc2c1=O | -6.58% (inactive) | -2.73 | – | –
CNc1nc(N)c([N+](=O)[O-])c(Nc2ccccc2OC)n1 | – | 11.2 | inactive | –
CC12CCC(c3c(C(=O)N4CCOCC4)nn(-c4ccccc4)c31)C2(C)C (stereo not given) | 10.8% (inactive) | 15.9 | – | –
CCC(NS(=O)(=O)c1cccs1)c1ccc(C)cc1 (stereo not given) | – | 13.3 | – | 0.164 µM (active)
CCC(O)C1CCN(C(=O)c2cc(COc3ccc4ncccc4c3)on2)CC1 (stereo not given) | 8.73% (inactive) | – | – | –
COC(=O)c1ccccc1Oc1ccc(NC(=O)CCCl)cc1 | – | -3.28 | inactive | –
Cc1ccn(CC(C)C(=O)O)n1 (stereo not given) | 0.546% (inactive) | 3.92 | – | –
COc1ccccc1CCC(=O)Nc1cccc(S(=O)(=O)N2CCOCC2)c1 | 16.2% (inactive) | 12.7 | – | –
Cc1cc(C)c2c(=O)cc(C(F)(F)F)oc2n1 | 9.56% (inactive) | 15.1 | – | –
Cc1nc(C)c(C(=O)Nc2ccccc2)s1 | 2.24% (inactive) | 13.8 | – | –
CCCc1cc(=O)oc2c(C)c(OCC(=O)NCCN3CCOCC3)ccc12 | 8.89% (inactive) | 19.4 | – | –
COc1ccc(N(C(=O)c2snc(C(N)=O)c2N)C(C(=O)NC2CCCCC2)c2ccc(F)cc2)c(OC)c1 (stereo not given) | – | – | – | 13 µM (active)
CC(=O)Nc1ccc(NC(=O)COC(=O)/C=C/c2ccc3c(c2)OCO3)cc1 | – | -1.06 | – | 5.17 µM (active)
COCCNC(=O)C(OC(=O)c1cc2oc(C)cc2n1C)C(C)C (stereo not given) | -24.2% (inactive) | 9.13 | – | –
O=C(Nc1ccc(C2CC2(Cl)Cl)cc1)c1ccccc1Br (stereo not given) | – | 13.5 | inactive | –
CCc1ccc(N2CC(C(=O)NC3CCCCC3C)CC2=O)cc1 (stereo not given) | – | -4.76 | inactive | –

SMILES | lipid storage change, negative = inhibition | cell number change [%] | outcome | Potency
COc1ccc(N2C(=O)CN(Cc3ccc(OC)c(OC)c3)C2=S)cc1 | -2.11% (inactive) | 10.4 | – | –
CCN1CCN(CC(=O)Nc2ccc(OC(F)(F)F)cc2)CC1 | – | -11.2 | inactive | –
Cc1nc2cc(NC(=O)Nc3cccc4ccccc34)ccc2n1C | – | 19.9 | inactive | –
Nn1c(SCC(=O)Nc2ccccc2)nnc1-c1cccnc1 | – | – | inactive | –
O=C(CN1C(=O)S/C(=C\c2ccccc2)C1=O)NC1CCS(=O)(=O)C1 (stereo not given) | – | – | – | 20.6 µM (active)
CC(=O)Nc1ccc(S(=O)(=O)Nc2ncccn2)cc1 | 5.04% (inactive) | 3.3 | – | –
COCCCn1c(C(=O)N2CCOCC2)cc2c(=O)n3ccccc3nc21 | -8.57% (inactive) | 17.7 | – | –
Cc1ccc(CC(=O)N2CCN(c3ccc([N+](=O)[O-])cc3)CC2)cc1 | – | 10.2 | – | 7.31 µM (active)
CCCCc1ccc(NC(=O)CSc2nc(=O)n(CCCN3CCOCC3)c3c2CCC3)cc1 | – | 12.5 | inactive | –
COc1cccc(-n2c(SCC(=O)OC(C)C)nnc2-c2cccnc2)c1 | – | – | inactive | –
COc1ccccc1CN1CCN(Cc2nc(Cc3ccccc3)no2)CC1 | 6.75% (inactive) | -11.2 | – | –
CCN(CC)C(=O)CSc1nnc(-c2ccco2)n1Cc1ccco1 | 13.9% (inactive) | -5.34 | – | –
Cc1ccc(N2CCN(S(=O)(=O)c3ccc4c(c3)n(C)c(=O)c(=O)n4C)CC2C)cc1 (stereo not given) | – | 9.1 | inactive | –
c1ccc(-c2csc3ncnc(NCC4COc5ccccc5O4)c23)cc1 (stereo not given) | – | -33.8 | – | 1.84 µM (active)
COc1ccccc1CN(C)C(=O)C(c1ccccc1)c1ccccc1 | – | 14.8 | – | 20.6 µM (active)
N#C/C(=C\c1ccc(Oc2ccc(C(F)(F)F)cc2[N+](=O)[O-])cc1)c1nc2ccccc2[nH]1 | – | -10.6 | inactive | –
CCOc1cc(C2C(C#N)=C(N)OC(C)=C2C(C)=O)cc(Br)c1O (stereo not given) | – | – | – | 8.2 µM (active)
O=C1CCCN1S(=O)(=O)c1ccccc1 | -16.7% (inactive) | -14.6 | – | –
CCC1Oc2ccccc2N(CC(=O)NC2CCCCC2C)C1=O (stereo not given) | – | -4.58 | – | 29.1 µM (active)
Cc1ccc(NC(=O)C(=O)NCCc2c[nH]c3ccccc23)cc1C | 3.29% [at 9.22 µM] (inactive) | 15 | – | –
CN(CCCC1CCCC1)C(=O)c1cc(COc2c(F)cccc2F)on1 | – | -27.2 | – | 5.8 µM (active)
COc1cc(NC(=O)c2cccc([N+](=O)[O-])c2)ccc1NC(=O)c1ccco1 | – | -8.46 | inactive | –
CCOC(=O)c1c(NC(=O)CN2C(=O)NC3(CCCCC3C)C2=O)sc(C)c1C (stereo not given) | 1.6% (inactive) | -4.46 | – | –
Cc1ccc(C(=O)Cn2c3[n+](c4ccccc42)CC(O)CS3)cc1 (stereo not given) | 8.6% (inactive) | 25.2 | – | –

SMILES | lipid storage change, negative = inhibition | cell number change [%] | outcome | Potency
Cc1cc(Cl)ccc1NC(=S)NCC(C)C | 4.75% (inactive) | -2.85 | – | –
COc1ccccc1NS(=O)(=O)c1ccc2nc(CCl)[nH]c2c1 | – | -11.7 | – | 0.259 µM (active)
Cc1nnc(NC(=O)CSc2ccc(-c3ccco3)nn2)s1 | 1.52% (inactive) | 17.1 | – | –
Cc1ccccc1C(=O)NCCn1cc(SCC(=O)NCC2CCCO2)c2ccccc21 (stereo not given) | -8.86% (inactive) | 4.31 | – | –
CC(C)CCN(C(=S)Nc1cccc(C(F)(F)F)c1)C(C)c1ccccn1 (stereo not given) | – | -20.3 | – | 32.6 µM (active)
Cc1cc(OCC(=O)NCc2nc(-c3ccccc3)no2)c(C)cc1Br | 7.66% (inactive) | 8.52 | – | –
O=C(NCCc1nc2ccccc2[nH]1)/C(=C/c1ccco1)NC(=O)c1ccc(Br)o1 | -4.25% (inactive) | -2.37 | – | –
CC1=C(C(=O)OC(C)(C)C)C(c2cccs2)NC(=O)N1 (stereo not given) | – | 16.7 | inactive | –
CCN(CC)c1nc(N)nc(NS(=O)(=O)c2ccc(Cl)cc2)n1 | 8.21% (inactive) | 7.29 | – | –
CCOc1ccccc1NS(=O)(=O)c1ccc2c(c1)N(C)CCO2 | – | -20.1 | – | 7.31 µM (active)
N=c1c(C(=O)NC2CCCC2)cc2c(=O)n3ccccc3nc2n1C1CCCC1 | 0.118% (inactive) | -15.6 | – | –
CCCCOc1ccc(-c2nnc(-c3cc[n+](C)cc3)o2)cc1 | – | 0.955 | inactive | –
Cc1cccc(NC(=O)CSc2nc3[nH]ncc3c(=O)[nH]2)c1C | 18% (inactive) | 6.95 | – | –
CCCCN1C(=S)NC[C@@H]1Cc1cccc2ccccc12 | 15.5% (inactive) | 2.45 | – | –
CCOC(=O)c1c(-c2ccc(F)cc2)csc1NC(=O)C1CCCO1 (stereo not given) | -6.46% (inactive) | 2.19 | – | –
CCSc1nc2ccccc2n1CCC(=O)O | – | – | inactive | –
CCOc1ccccc1C(=O)N1CCC(n2nnc3cc(C(F)(F)F)ccc32)CC1 | – | – | inactive | –
O=C(NNC(=O)C1CC1)c1cc(Cl)nc2ccccc12 | 12% (inactive) | 13.7 | – | –
O=C(Cn1cnc2c(cnn2-c2ccccc2)c1=O)Nc1cc(S(=O)(=O)N2CCOCC2)ccc1Cl | – | -7.78 | – | 25.9 µM (active)
O=C(CCC(=O)N(CC(=O)NC1CCCCC1)Cc1cccs1)Nc1nccs1 | 13.5% (inactive) | -2.3 | – | –
COc1cccc(NC(=O)C2C3C=CC4(O3)C2C(=O)N(CCCN2CCCCC2)C4C(=O)NC2CCCCC2)c1 (stereo not given) | – | 1.59 | inactive | –
